In PubChem BioAssay (NCATS):
Results filed as inconclusive are left out. Entries that show only a call come without a potency. Active and inactive are the calls of the source. The call rests on the fitted dose curve; in most records, active means well fitted inhibition curve with a large enough effect; inconclusive means small, poorly fitted or top-dose-only effect; inactive means no such curve, though single readings can be large or run the other way.

target: Retinaldehyde dehydrogenase 3 (Homo sapiens) (UniProt P47895); assay: qHTS for Inhibitors of the Aldehyde Dehydrogenase Family (ALDH1A3) Primary screen (AID 2061315); conditions: ALDH inhibition qHTS; series mostly up to 56 µM

Row | SMILES | Potency
1 | O=C(O)c1ccc(O)c2ncc(N3CCCN(CCCc4ccncc4)CC3)cc12 | inactive
2 | O=C(O)c1ccc(-c2ccc3ncnc(N4CCOCC4)c3c2)o1 | inactive
3 | CCN(CC)Cc1cccc(/C=C/c2nc3ccc(F)cc3c(=O)n2-c2ccccc2Cl)n1 | inactive
4 | O=S(=O)(Nc1cnc2ccccc2c1)c1ccc(NCc2cccc(Cl)c2O)cc1 | inactive
5 | COc1cc(O)c(C(CC(=O)N2CCCC(C(=O)N3CCCCC3)C2)c2ccc3c(c2)OCO3)c(OC)c1 (stereo not given) | inactive
6 | Cc1cccc(-c2nnc(C)n2CCCn2ccnc2)c1[N+](=O)[O-] | inactive
7 | Fc1cc(Nc2nc(-c3ccncc3)nc3ccccc23)ccc1-n1cncn1 | inactive
8 | O=S(=O)(Nc1nccs1)c1ccc(NCc2ccc(Br)cc2O)cc1 | inactive
9 | Cc1ccc(N[S+](=O)([O-])c2cc3c(cc2Cl)CCC(=O)N3)cc1Br | inactive
10 | CCOc1ccc(CCNC(=O)C2COc3ccccc3O2)cc1OCC (stereo not given) | inactive
11 | O=C(Nc1ccc2ccccc2c1)Nc1nnc(-c2ccccc2)s1 | inactive
12 | COc1ccc(C(=O)Nc2ccc(-c3nc4ccccc4[nH]3)cc2)cc1F | inactive
13 | Cc1cc(C)n2ncc(C(=O)Nc3ccc(C(F)(F)F)cc3)c2n1 | inactive
14 | CC(C)Nc1cccc(S(=O)(=O)N2CCCN(S(=O)(=O)c3ccc4c(c3)OCCO4)CC2)c1 | inactive
15 | FC(F)(F)c1cccc(N2CCN(C(=S)Nc3cc(C(F)(F)F)ccn3)CC2)c1 | inactive
16 | CCCn1c(C)nc2c(NCCN(C)C)nc(C)nc21 | inactive
17 | O=S(=O)(Nc1ccc(C2CCNCC2)cc1)c1ccc(NCc2cccc(Cl)c2O)cc1 | inactive
18 | Cc1nc(NCCO)c2nc(-c3ccccc3)n(CC3CCN(C)CC3)c2n1 | inactive
19 | COc1cc2nc(Nc3ccccc3)nc(NC3CC3)c2cc1OC | inactive
20 | Cc1ccc(-c2c(C(=O)CF)n(CCCO)c3ncnc(N)c23)cc1 | inactive
21 | O=C1CCCC2=C1C(c1cccc(Cl)c1)N=C(Nc1nc3ccccc3o1)N2 (stereo not given) | inactive
22 | C=CCNc1oc(-c2cccc(Cl)c2)nc1C#N | inactive
23 | O=C(Cc1ccc(Cl)c(Cl)c1)Nc1ccc([S+](=O)([O-])Nc2ncn[nH]2)cc1 | inactive
24 | Cc1cc2c(s1)c1cnn(Cc3ccc(F)cc3)c(=O)c1n2C | inactive
25 | Cc1ccc(NS(=O)(=O)c2cccc(Cl)c2)cc1C | inactive
